The source made the active and inactive calls.

Experiment [1] deals with Human papillomavirus type 1a protein E7 (residues 44-93). Kind of experiment: small molecules binding HPV E7 44-93 – biochemical, small-molecule microarray, residues 44-93, 635 nm fluorescence, primary screen (AID 1108).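 Also: E7 fragment applied at 1 µg/mL in TBST for 1 h at 4 C; score combines spot fluorescence with its signal to noise ratio.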 The note with it: fluorescence 635 nm, higher = more signal.
Experiment [2] in a line: hepatitis C replication reporter changes, two-sided – Huh7 cells, luciferase reporter, HCV replication inhibitor project, primary screen (AID 1109).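 Also: huh7 hepatoma cells harbouring a luciferase neomycin HCV replicon reporter; luciferase luminescence as measure of HCV replicon replication; test concentration not given here.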 Particulars: Huh7 HCV replicon luciferase reporter, 48 h; higher = more signal.
For experiment [3], the target named is Left-right determination factor 2 (Homo sapiens) (UniProt O00292). Briefly: small molecules binding LEFTY2 protein – biochemical, small-molecule microarray, 635 nm fluorescence scan, primary screen (AID 1110). Particulars: higher = more signal.
Experiment [4] has as its target Calmodulin-1 (Homo sapiens) (UniProt P0DP23). Briefly: small molecules binding calmodulin-1 with EGTA – biochemical, small-molecule microarray, Cy5-labelled CALM1, profiling panel (AID 1111).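 Also: labelled calmodulin applied in Tris saline Tween buffer holding calcium plus EGTA and DTT.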 Particulars: Cy5-CALM1 binding fluorescence, higher = more signal.
Experiment [5] shares this target. Briefly: small molecules binding Ca-loaded calmodulin-1 – biochemical, small-molecule microarray, Cy5-labelled CALM1, plus calcium, artefact control for SMM control-protein annotation, profiling panel (AID 1112).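 Also: score merges spot fluorescence with signal to noise from triplicate slides.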 The note with it: Cy5-CALM1 binding fluorescence, higher = more signal.
Experiment [6] can be described thus: probe aWnt5a binding to arrayed compounds – biochemical, biotinylated probe, 635/667 nm fluorescence, primary screen (AID 1113).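 Also: score merges 667 nm fluorescence intensity with signal-to-noise per printed feature.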 Particulars: small-molecule microarray, higher = more signal.
Experiment [7] can be described thus: probe aShh binding to arrayed compounds – biochemical, biotinylated probe, 635/667 nm fluorescence, primary screen (AID 1114).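 Also: probe is biotin-labelled aShh protein from a stem cell growth factor screen; measures binding of labelled protein to compounds printed on the slide; score merges feature fluorescence at 667 nm with signal-to-noise.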 Particulars: small-molecule microarray, higher = more signal.
Experiment [8] is described as follows: probe aNog binding to arrayed compounds – biochemical, biotinylated probe, 635/667 nm fluorescence, primary screen (AID 1115).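 Also: probe is biotinylated aNog protein used at 0.15 µg/mL for 1 h at 4 C; z-score combines 667 nm fluorescence of each spot with its signal to noise.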 Particulars: small-molecule microarray, higher = more signal.
Experiment [9] deals with Torsin-1A-interacting protein 1 (Homo sapiens) (UniProt Q5JTV8). Kind of experiment: compound microarray binding of lysate hLAP1 – cell lysate, small-molecule microarray, COS7 lysate, 635/667 nm fluorescence, primary screen (AID 1116). Particulars: 635 nm fluorescence, higher = more signal.
Experiment [10] concerns the target Alpha-bungarotoxin (Bungarus multicinctus) (UniProt P60615). Kind of experiment: compounds binding labelled alpha-BTX control protein – biochemical, small-molecule microarray, Alexa647 label, 635/667 nm fluorescence, artefact control for SMM control protein annotation, profiling panel (AID 1117). Particulars: alpha-BTX-A647 binding fluorescence, higher = more signal.

For another experiment, the target named is Albumin (Bos taurus) (UniProt P02769). Kind of experiment: compounds binding labelled BSA control protein – biochemical, small-molecule microarray, Alexa647 label, 635/667 nm fluorescence, artefact control for SMM control protein annotation, profiling panel (AID 1118).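 Also: score merges 667 nm emission intensity and signal-to-noise per printed compound spot.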 The note with it: BSA-A647 binding, fluorescence 635 nm, higher = more signal.
The nature of experiment [11]: probe aXIP binding to arrayed compounds – biochemical, NeuroSMM set, 635/667 nm fluorescence, primary screen (AID 1119).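 Also: probe is the protein aXip251-270 applied at 1 µg/mL to compound-printed slides; binding of probe to printed compounds measured as 667 nm fluorescence plus signal to noise.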 Particulars: small-molecule microarray, higher = more signal, called active from +8 up or from −8 down.
A short description of experiment [12]: probe aNOTCH3 binding on compound microarray – biochemical, small-molecule microarray, 635/667 nm fluorescence, primary screen (AID 1120).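 Also: probe is a biotin-tagged antibody raised against NOTCH3 rather than NOTCH3 protein; score merges spot fluorescence near 667 nm with spot signal to noise.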 The note with it: higher = more signal.
Experiment [13] can be described thus: probe aNOTCH2 binding on compound microarray – biochemical, small-molecule microarray, 635/667 nm fluorescence, primary screen (AID 1121).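 Also: score merges feature fluorescence read at 667 nm with its signal to noise.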 Particulars: higher = more signal.
Experiment [14] concerns the target Carbonic anhydrase 2 (Homo sapiens) (UniProt P00918). Briefly: compounds binding carbonic anhydrase 2 – biochemical, small-molecule microarray, Alexa647-labelled CAII, profiling panel (AID 1122). Particulars: CAII-A647 binding fluorescence, higher = more signal.
The nature of experiment [15]: COS7 lysate on small-molecule microarray, probe aHis, 635 nm (AID 1123).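 Also: z-score combines 667nm fluorescence intensity with signal-to-noise per printed compound spot.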 Particulars: COS7 cell lysate, fluorescence, higher = more signal.
Experiment [16] can be described thus: probe aLAP1 signal on lysate-treated microarray – cell lysate, small-molecule microarray, COS7 lysate, primary screen (AID 1124).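 Also: lysate comes from COS7 cells expressing LAP1 and is applied at 0.3 µg/mL; score merges spot fluorescence near 667 nm with signal-to-noise over triplicate slides.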 Particulars: probe aLAP1, fluorescence, higher = more signal.
For another experiment, the system named is Sam68 (KHDRBS1). Briefly: compounds binding KHDRBS1 protein – biochemical, small-molecule microarray, 635 nm fluorescence, primary screen (AID 1125).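 Also: score merges 667 nm channel intensity with signal to noise over triplicate slides.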 The note with it: higher = more signal.
Experiment [17] deals with Chordin-like protein 2 (CHRDL2). Kind of experiment: compounds binding chordin-like 2 – biochemical, small-molecule microarray, 635 nm fluorescence, primary screen (AID 1126).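 Also: printed compound slides probed with Chrdl2 protein at 4 µg/mL for 1 h at 4 C; score merges 667 nm emission intensity with signal to noise over three replicate slides.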 The note with it: fluorescence 635 nm, higher = more signal.
In experiment [18] the target is Concanavalin-A (Canavalia ensiformis) (UniProt P02866). Briefly: compounds binding concanavalin A lectin – biochemical, small-molecule microarray, Alexa647 label, 635 nm, artefact control for SMM control protein annotation, primary screen (AID 1127).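 Also: z combines 667 nm emission intensity with signal-to-noise across three replicate slides.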 Particulars: ConA-A647 binding fluorescence, higher = more signal.
Sequence of Concanavalin-A (Canavalia ensiformis) (P02866 whole entry, looked up): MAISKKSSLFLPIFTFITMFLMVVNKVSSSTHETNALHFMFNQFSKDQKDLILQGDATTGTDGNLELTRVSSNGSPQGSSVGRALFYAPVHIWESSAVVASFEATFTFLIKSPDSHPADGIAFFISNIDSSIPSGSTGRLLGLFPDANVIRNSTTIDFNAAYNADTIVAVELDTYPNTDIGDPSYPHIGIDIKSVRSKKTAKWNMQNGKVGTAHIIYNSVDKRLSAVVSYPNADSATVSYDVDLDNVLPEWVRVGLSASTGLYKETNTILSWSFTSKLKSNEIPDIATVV

Sequence of Left-right determination factor 2 (Homo sapiens) (O00292 whole entry, looked up): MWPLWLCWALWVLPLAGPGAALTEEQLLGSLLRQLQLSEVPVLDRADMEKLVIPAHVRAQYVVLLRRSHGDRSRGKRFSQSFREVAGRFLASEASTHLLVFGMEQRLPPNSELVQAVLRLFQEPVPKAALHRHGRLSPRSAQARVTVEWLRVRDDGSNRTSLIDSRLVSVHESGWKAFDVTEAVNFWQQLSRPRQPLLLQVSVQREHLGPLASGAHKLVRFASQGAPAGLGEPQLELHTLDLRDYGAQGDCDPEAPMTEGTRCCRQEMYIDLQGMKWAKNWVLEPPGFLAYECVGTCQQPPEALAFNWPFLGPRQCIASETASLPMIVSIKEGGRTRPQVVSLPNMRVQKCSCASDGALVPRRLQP
Sequence of Alpha-bungarotoxin (Bungarus multicinctus) (P60615 whole entry, looked up): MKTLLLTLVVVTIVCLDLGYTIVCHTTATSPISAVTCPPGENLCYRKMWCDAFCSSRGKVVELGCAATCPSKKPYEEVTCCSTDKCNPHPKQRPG
Sequence of Albumin (Bos taurus) (P02769 whole entry, looked up): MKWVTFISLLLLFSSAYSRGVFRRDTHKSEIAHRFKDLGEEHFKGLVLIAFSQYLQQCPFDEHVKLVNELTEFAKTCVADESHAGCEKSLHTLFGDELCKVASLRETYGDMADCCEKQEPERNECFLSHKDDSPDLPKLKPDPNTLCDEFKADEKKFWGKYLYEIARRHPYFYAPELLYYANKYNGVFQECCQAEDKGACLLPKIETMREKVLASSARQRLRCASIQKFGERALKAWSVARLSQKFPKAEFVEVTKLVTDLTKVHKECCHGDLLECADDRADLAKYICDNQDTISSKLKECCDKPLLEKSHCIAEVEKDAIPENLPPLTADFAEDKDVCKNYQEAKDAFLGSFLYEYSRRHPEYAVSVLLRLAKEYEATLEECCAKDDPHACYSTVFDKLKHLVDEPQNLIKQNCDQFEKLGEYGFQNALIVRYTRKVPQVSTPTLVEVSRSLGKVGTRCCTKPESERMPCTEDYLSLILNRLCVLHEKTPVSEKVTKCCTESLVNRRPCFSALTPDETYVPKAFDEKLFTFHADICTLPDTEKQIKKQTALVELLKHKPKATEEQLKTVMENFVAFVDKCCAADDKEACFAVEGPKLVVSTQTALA
Sequence of Torsin-1A-interacting protein 1 (Homo sapiens) (Q5JTV8 whole entry, looked up): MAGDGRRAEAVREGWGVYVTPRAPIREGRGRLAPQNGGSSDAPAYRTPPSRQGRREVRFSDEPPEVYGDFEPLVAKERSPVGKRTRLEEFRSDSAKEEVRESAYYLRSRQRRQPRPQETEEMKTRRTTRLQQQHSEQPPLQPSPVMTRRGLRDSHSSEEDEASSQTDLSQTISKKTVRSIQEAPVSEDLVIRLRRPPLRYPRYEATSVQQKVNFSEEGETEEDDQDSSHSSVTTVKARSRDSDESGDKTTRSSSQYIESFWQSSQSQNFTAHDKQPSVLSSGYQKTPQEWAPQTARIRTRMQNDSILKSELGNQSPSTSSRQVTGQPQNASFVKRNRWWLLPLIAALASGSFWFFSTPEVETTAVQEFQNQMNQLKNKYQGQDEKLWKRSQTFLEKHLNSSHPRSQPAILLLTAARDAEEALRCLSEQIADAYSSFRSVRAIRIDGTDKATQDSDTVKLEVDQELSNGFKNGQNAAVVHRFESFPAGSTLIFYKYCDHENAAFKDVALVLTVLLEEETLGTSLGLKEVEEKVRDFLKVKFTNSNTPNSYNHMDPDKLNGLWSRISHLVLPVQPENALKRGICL

On to `CCOC(=O)C[C@H]1[C@H](OC(=O)Cc2ccc3c(c2)OCO3)[C@@H](NC(=O)Cc2ccc(OC)cc2)c2cc(OCCCO)ccc2N1C(=O)c1ccccc1`, for which the composite z-score in [1] is 0.142; in experiment [3], 0.609; in experiment [4], 0.0314; in experiment [5] it was -0.551; in experiment [6], -0.154; in experiment [7], 0.233. Further, the composite z-score in [8] was 0.588; in experiment [9], 0.569; in experiment [10], 0.997; in the experiment with Albumin (Bos taurus), 0.793; in experiment [12] it was -0.141; in experiment [13], -0.0502. Besides, the composite z-score was 0.461 in [14]; 0.682 in [15]; -0.0207 in experiment [16]; 1.01 with Sam68 (KHDRBS1); -0.353 in [17]; 0.277 in experiment [18]. The z-score in experiment [2] is -1.72. The composite Z-score in [11] is -0.0539 (inactive).

For `CCOC(=O)[C@@H]1[C@@H]2C(=O)N(CC)C(=O)[C@@H]2C[C@@H]1Sc1ccccc1`, the composite z-score in experiment [1] was 1.35; in experiment [3], 0.0952; in [4] it was 0.414; in [5], 0.163; in [6] it was 0.0357; in experiment [7] it was 0.131. In addition, the composite z-score in experiment [8] is 0.266; in experiment [9] it was 0.706; in experiment [10] it was 1.27; in the experiment with Albumin (Bos taurus), 0.663; in experiment [12] it was 0.191; in experiment [13], -0.0297. Besides, the composite z-score in [14] was 0.36; in experiment [15], 1.84; in [16], 0.68; in the experiment on Sam68 (KHDRBS1) it was 1.25; in [17], -0.235; in experiment [18] it was 0.563. Further, the z-score in [2] is -1.33. The composite Z-score in [11] was -0.889 (inactive).

As for `CN1C2C=C(CCCO)C(C3C(=O)N(C(N)=O)C(=O)C32)C1c1cccs1` (stereo not given), the composite z-score was 0.261 in experiment [1]; 0.362 in [3]; -0.555 in [4]; -0.328 in experiment [5]; 0.535 in experiment [6]; -0.138 in experiment [7]. For the same compound, the composite z-score is -0.0987 in experiment [8]; 0.377 in experiment [9]; 0.378 in [10]; -0.435 in the experiment with Albumin (Bos taurus); -0.179 in experiment [12]; 0.61 in experiment [13]. Moreover, the composite z-score in [14] was 0.409; in experiment [15] it was 0.924; in experiment [16] it was -0.212; in the experiment with Sam68 (KHDRBS1), 0.226; in experiment [17], 1.51; in [18] it was -0.0398. This compound registered a z-score in experiment [2] of -0.364. Besides, the composite Z-score in experiment [11] was -0.394 (inactive).

Consider `C=CCNC(=O)[C@@H]1[C@H]2C(=O)O[C@H](c3ccccc3)[C@H](c3ccccc3)N2[C@H](c2ccccc2OCCO)[C@@]12C(=O)N(C(=O)OCCOC)c1ccc(C#CC3=CCCCC3)cc12`, for which the composite z-score was 0.829 in experiment [1]; 0.167 in experiment [3]; 0.743 in experiment [4]; -0.0835 in experiment [5]; -0.124 in experiment [6]; -0.0553 in [7]. The composite z-score is 0.394 in experiment [8]; 1.15 in experiment [9]; 1.59 in experiment [10]; 0.706 with Albumin (Bos taurus); -0.0699 in experiment [12]; -0.0664 in [13]. Also, the composite z-score in experiment [14] was 0.467; in experiment [15], 1.76; in experiment [16], -0.218; in the experiment on Sam68 (KHDRBS1) it was 1.28; in [17], 0.741; in experiment [18], 1.12. This compound also showed a z-score in experiment [2] of -2.12. Besides, the composite Z-score in experiment [11] is 2.45 (inactive).

In the case of `CCOc1cc(C(O)C2C=CC3C(=O)N(C)C(=O)C3N2N2CCCCC2)ccc1O` (stereo not given), the composite z-score in experiment [1] is 0.0912; in [3], 0.298; in [4], -0.0003; in experiment [5], -0.393; in [6], 0.0173; in experiment [7], 0.199. Also, the composite z-score in experiment [8] is 0.243; in [9], -0.283; in experiment [10], 0.676; in the experiment with Albumin (Bos taurus), 0.534; in [12], 0.135; in [13], -0.0106. In addition, the composite z-score in [14] turned out to be 0.709; in experiment [15], 0.733; in experiment [16], 0.14; in the experiment on Sam68 (KHDRBS1), 0.0667; in experiment [17] it was 0.278; in [18], 0.852. Also, the z-score in experiment [2] came to 0.403. Further, the composite Z-score in [11] was 0.293 (inactive).

These data come from PubChem BioAssay.
